In PubChem BioAssay:
For some assays here: Entries with a potency or affinity are not part of this list. Calls of active or inactive are those of the source.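 How the source made its calls, unless noted: active means earlier screen potentiator hit that boosts the TRPC4 ion channel at some dose, with a dose response; inactive means no potentiation, no dose response, or not a prior hit.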

Key:
[1] = system: TRPC4 beta (transient receptor potential cation channel C4), mouse; assay: activators of mouse TRPC4 channel, confirmation, cell-based, Fluo4 calcium, HEK293 TRPC4beta/mu-opioid, duplicates, 10 µM (AID 2426;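 active means fluorescence ratio normalized to control raised more than 50% in primary screen plus both repeat runs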;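 on activation: percent rise of integrated ratio over buffer wells lacking compound which define 0%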); conditions: Fluo4 calcium fluorescence, at 10 µM; hits give high values
[2] = system: transient receptor potential cation channel C4 beta (TRPC4), mouse; assay: activators of mouse TRPC4 channel, confirmation, cell-based, second round, Fluo4, HEK293 TRPC4beta/mu-opioid, 1 µM (AID 2461;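 active means primary screen active and over 50% activation in each of two duplicate runs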;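 on activation: 0% = wells without test compound as baseline of integrated fluorescence ratio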); conditions: Fluo4 calcium fluorescence, at 1 µM; hits give high values
[3] = system: TRPC4 (transient receptor potential cation channel C4 beta), mouse; assay: positive allosteric modulators of mouse TRPC4, confirmation, cell-based, second round, Fluo-4, HEK293 TRPC4beta/mu-opioid, 1 µM (AID 2554;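 active means primary screen hit whose fluorescence ratio, in both repeats, exceeds the weak agonist control mean by 3 SD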); conditions: DAMGO EC20, Fluo-4 calcium flux, at 1 µM; hits give high values
[4] = system: TRPC4 beta (transient receptor potential cation channel C4), mouse; assay: positive allosteric modulators of mouse TRPC4, confirmation, cell-based, Fluo-4, HEK293 TRPC4beta/mu-opioid (AID 2555;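 active means primary screen hit whose calcium fluorescence ratio, in both repeats, exceeds the weak agonist control mean by 3 SD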); conditions: DAMGO EC20, Fluo-4 calcium flux, at 10 µM; hits give high values
[5] = molecular target: Short transient receptor potential channel 4 (Mus musculus) (UniProt Q9QUQ5); assay: inhibitors of mouse TRPC4 channel, confirmation, cell-based, Fluo4, HEK293 TRPC4beta/mu-opioid (AID 2636;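 active means calcium signal cut by more than 3 SD below the full-agonist control yet still positive, in both repeats and the earlier primary screen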); conditions: DAMGO, Fluo4 calcium flux, at 10 µM; hits give high values
Sequence of Short transient receptor potential channel 4 (Mus musculus) (Q9QUQ5 whole entry, looked up): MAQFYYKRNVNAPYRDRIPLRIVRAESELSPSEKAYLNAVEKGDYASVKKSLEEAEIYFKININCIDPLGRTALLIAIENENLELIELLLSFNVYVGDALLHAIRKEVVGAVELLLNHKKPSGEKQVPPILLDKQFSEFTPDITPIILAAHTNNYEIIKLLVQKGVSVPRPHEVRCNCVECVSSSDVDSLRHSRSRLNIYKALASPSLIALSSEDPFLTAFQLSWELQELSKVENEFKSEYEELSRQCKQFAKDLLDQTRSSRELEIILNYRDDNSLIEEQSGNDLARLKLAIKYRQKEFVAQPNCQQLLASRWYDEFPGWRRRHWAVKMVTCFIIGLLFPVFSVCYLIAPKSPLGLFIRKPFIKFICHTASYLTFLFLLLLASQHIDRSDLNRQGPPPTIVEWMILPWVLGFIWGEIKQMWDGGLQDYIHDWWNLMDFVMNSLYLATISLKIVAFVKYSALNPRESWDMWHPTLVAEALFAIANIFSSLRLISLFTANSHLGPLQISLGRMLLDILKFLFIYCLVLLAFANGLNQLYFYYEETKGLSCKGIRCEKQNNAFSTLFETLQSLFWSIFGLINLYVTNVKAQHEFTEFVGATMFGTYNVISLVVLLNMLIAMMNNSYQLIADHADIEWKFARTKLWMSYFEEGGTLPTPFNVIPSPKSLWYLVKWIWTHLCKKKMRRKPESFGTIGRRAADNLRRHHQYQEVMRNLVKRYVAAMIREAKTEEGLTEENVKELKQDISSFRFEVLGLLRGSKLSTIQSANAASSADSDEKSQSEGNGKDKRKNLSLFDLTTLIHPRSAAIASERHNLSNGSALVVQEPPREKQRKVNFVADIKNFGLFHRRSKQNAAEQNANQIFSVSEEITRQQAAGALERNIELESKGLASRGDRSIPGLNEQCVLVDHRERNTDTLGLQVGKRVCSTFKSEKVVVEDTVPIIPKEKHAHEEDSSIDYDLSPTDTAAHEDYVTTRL

[6] = molecular target: Short transient receptor potential channel 4 (Mus musculus) (UniProt Q9QUQ5); assay: inhibitors of mouse TRPC4 channel, confirmation, cell-based, second round, Fluo4, HEK293 TRPC4beta/mu-opioid, 1 µM (AID 2637;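 active means calcium signal ratio cut to more than 3 SD under the fully stimulated control mean yet still positive, in both repeats and the primary screen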;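 on inhibition: percent of integrated ratio relative to wells lacking test compound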); conditions: Fluo4 calcium flux, DAMGO, at 1 µM; hits give high values
[7] = molecular target: Short transient receptor potential channel 4 (Mus musculus) (UniProt Q9QUQ5); assay: mouse TRPC4 channel activators, dose response, cell-based, HEK293 TRPC4/mu-opioid, Fluo-4 calcium (AID 434937;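 active means primary screen activator hit with a dose response curve and TRPC4 channel activation at any tested dose; inactive means no activation, no dose response, or not a primary hit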)
[8] = molecular target: Short transient receptor potential channel 4 (Mus musculus) (UniProt Q9QUQ5); assay: TRPC4 positive allosteric modulators, dose response, cell-based, HEK293 TRPC4/mu-opioid, Fluo-4 calcium, EC20 DAMGO (AID 434941);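 further: calcium entry triggered by an EC20 dose of DAMGO at the co-expressed mu-opioid receptor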
[9] = molecular target: Short transient receptor potential channel 6 (Mus musculus) (UniProt Q61143); assay: inhibition of mouse TRPC6 channel, confirmation, selectivity assay for TRPC4 inhibitor project, cell-based, HEK293, membrane potential dye, duplicate (AID 434948;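 active means active in primary screen and both duplicates, each dropping signal beyond three positive-control SD with fluorescence still positive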); conditions: HEK293 TRPC6, membrane potential dye fluorescence, at 10 µM; inhibition: hits give high values, stimulated with maximal-effect acetylcholine unless noted; outcome: stimulated with maximal-effect acetylcholine unless noted
Sequence of Short transient receptor potential channel 6 (Mus musculus) (Q61143 whole entry, looked up): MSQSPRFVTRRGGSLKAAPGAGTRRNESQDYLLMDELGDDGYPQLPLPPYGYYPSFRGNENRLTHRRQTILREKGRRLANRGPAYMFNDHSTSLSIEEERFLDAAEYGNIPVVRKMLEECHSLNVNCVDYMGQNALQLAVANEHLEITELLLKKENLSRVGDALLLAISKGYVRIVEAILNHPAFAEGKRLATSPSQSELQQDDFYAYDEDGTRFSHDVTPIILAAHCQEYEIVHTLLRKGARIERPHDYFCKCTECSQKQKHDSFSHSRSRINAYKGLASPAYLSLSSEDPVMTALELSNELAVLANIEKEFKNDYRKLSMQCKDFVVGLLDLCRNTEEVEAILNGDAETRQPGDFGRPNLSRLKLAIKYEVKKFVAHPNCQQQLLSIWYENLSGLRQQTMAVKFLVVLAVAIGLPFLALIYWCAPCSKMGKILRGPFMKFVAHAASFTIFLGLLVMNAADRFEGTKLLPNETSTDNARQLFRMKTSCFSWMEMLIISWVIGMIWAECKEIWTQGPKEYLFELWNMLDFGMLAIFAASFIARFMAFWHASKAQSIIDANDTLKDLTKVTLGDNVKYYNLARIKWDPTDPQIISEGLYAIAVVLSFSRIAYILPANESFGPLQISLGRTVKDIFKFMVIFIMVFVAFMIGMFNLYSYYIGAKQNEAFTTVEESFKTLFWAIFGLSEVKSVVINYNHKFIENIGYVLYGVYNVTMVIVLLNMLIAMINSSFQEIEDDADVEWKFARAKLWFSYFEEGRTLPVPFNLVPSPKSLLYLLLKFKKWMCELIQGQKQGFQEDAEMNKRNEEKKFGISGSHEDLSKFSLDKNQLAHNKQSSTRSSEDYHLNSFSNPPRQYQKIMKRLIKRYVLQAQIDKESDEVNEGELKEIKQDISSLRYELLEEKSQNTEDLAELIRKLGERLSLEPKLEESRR

[10] = molecular target: Short transient receptor potential channel 6 (Mus musculus) (UniProt Q61143); assay: activation of mouse TRPC6 channel, confirmation, selectivity assay for TRPC4 activator project, cell-based, HEK293, membrane potential dye, duplicate (AID 434950;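 active means membrane potential signal rise above negative control mean plus 3 SD in both duplicates, also active in the earlier TRPC4 screen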;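 on activation: 0% = buffer only wells and 100% = acetylcholine maximal-effect wells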); conditions: HEK293 TRPC6, membrane potential fluorescence, at 10 µM; hits give high values
[11] = molecular target: Short transient receptor potential channel 6 (Mus musculus) (UniProt Q61143); assay: TRPC6 potentiation by TRPC4 potentiator hits, confirmation, selectivity assay for TRPC4 potentiator project, HEK293 cells, membrane potential dye, duplicate (AID 434952;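 active means compound raising the membrane signal above positive-control mean plus 3 SD in both repeats, and a primary screen hit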); conditions: HEK293 TRPC6, membrane potential dye fluorescence, at 10 µM; maximal acetylcholine added after compound unless noted
[12] = molecular target: Short transient receptor potential channel 4 (Mus musculus) (UniProt Q9QUQ5); assay: calcium flux activators in TRPC4/5HT1a cells, counter-screen for TRPC4 activator project, cell-based, second counter screen, HEK293 TRPC4/5HT1a, Fluo-4 (AID 434977;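 active means calcium signal rise above buffer-control mean plus 5 SD in both duplicates, and also a hit in the primary screen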;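 on activation: plate controls were assay buffer for no effect and maximal serotonin response for full effect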); conditions: Fluo-4 calcium flux, at 10 µM; hits give high values
[13] = calcium flux inhibitors in TRPC4/5HT1a cells, confirmation, counter-screen for TRPC4 inhibitor project, cell-based, second counter screen, HEK293 TRPC4/5HT1a, Fluo-4 (AID 434978;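 active means primary screen active whose calcium signal fell more than 3 SD beyond the full-serotonin control mean in both duplicate plates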;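 on outcome: serotonin given first at submaximal then at maximal dose after compound preincubation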); conditions: Fluo-4 calcium flux, at 10 µM; inhibition: hits give high values, serotonin added to trigger calcium flux unless noted; outcome: serotonin added to trigger calcium flux unless noted
[14] = system: TRPC4 (mouse), co-expressed with 5HT1a in HEK293; assay: calcium flux potentiators in TRPC4/5HT1a cells, confirmation, counter-screen for TRPC4 potentiator project, cell-based, second counter screen, HEK293 TRPC4/5HT1a, Fluo-4 (AID 434979;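 active means signal rise over 3 SD above mean of control wells given weak agonist, in both repeats and first screen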); conditions: Fluo-4 calcium flux, at 10 µM; outcome: serotonin added at its EC20 dose unless noted; potentiation: hits give high values, serotonin added at its EC20 dose unless noted
[15] = calcium flux activation in mu-opioid HEK293 cells, confirmation, counter-screen for TRPC4 activator project, cell-based, HEK293 mu-opioid receptor line (AID 449723;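 active means hit in primary screen, with calcium signal over 5 SD above buffer well mean in both duplicates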;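 further: counter screen cells carry the mu-opioid receptor alone and lack TRPC4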); conditions: Fluo-4 calcium fluorescence, at 10 µM; hits give high values
[16] = calcium flux enhancement in mu-opioid HEK293 cells, confirmation, counter-screen for TRPC4 allosteric potentiator project, cell-based, HEK293 mu-opioid receptor line (AID 449724;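 active means calcium signal rise more than 3 SD above the low-dose agonist control mean, in both duplicate plates and the primary screen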); conditions: Fluo-4 calcium flux, at 10 µM; compound added before EC20 DAMGO stimulus unless noted
[17] = molecular target: Short transient receptor potential channel 4 (Mus musculus) (UniProt Q9QUQ5); assay: mouse TRPC4 channel inhibitors, dose response, cell-based, HEK293 TRPC4/mu-opioid, Fluo-4 calcium (AID 434942;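 active means primary screen inhibitor hit that blocks the TRPC4 channel at some tested dose, yielding a dose curve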)

SMILES: CCc1nccc2c1[nH]c1ccccc12
- outcome [1]: inactive
- outcome [2]: inactive
- outcome [3]: inactive
- outcome [4]: inactive
- inhibition [5]: 93% (active)
- inhibition [6]: 63% (active)
- outcome [7]: inactive
- outcome [8]: inactive
- outcome [9]: inactive
- outcome [10]: inactive
- outcome [11]: inactive
- outcome [12]: inactive
- inhibition [13]: 9.99% (active)
- outcome [14]: inactive
- outcome [15]: inactive
- outcome [16]: inactive

SMILES: COc1ccc(C)cc1NC1=NC(C)(C)CS1
- outcome [1]: inactive
- outcome [2]: inactive
- outcome [3]: inactive
- outcome [4]: inactive
- inhibition [5]: 89% (active)
- inhibition [6]: 42% (active)
- outcome [7]: inactive
- outcome [8]: inactive
- outcome [9]: inactive
- outcome [10]: inactive
- outcome [11]: inactive
- outcome [12]: inactive
- outcome [13]: inactive
- outcome [14]: inactive
- outcome [15]: inactive
- outcome [16]: inactive

SMILES: O=C(CCCc1ccccc1)NCCc1cnc[nH]1
- activation [1]: 137% (active)
- outcome [2]: inactive
- outcome [3]: inactive
- outcome [4]: inactive
- outcome [5]: inactive
- outcome [6]: inactive
- outcome [8]: inactive
- outcome [17]: inactive
- outcome [9]: inactive
- outcome [10]: inactive
- outcome [11]: inactive
- activation [12]: 35.3% (active)
- outcome [13]: inactive
- outcome [14]: inactive
- outcome [15]: inactive
- outcome [16]: inactive

SMILES: O=[N+]([O-])c1ccc(N2CCNCC2)cc1NC1CC1
- activation [1]: 64% (active)
- activation [2]: 67% (active)
- outcome [3]: inactive
- outcome [4]: inactive
- outcome [5]: inactive
- outcome [6]: inactive
- outcome [8]: inactive
- outcome [17]: inactive
- outcome [9]: inactive
- outcome [10]: inactive
- outcome [11]: inactive
- activation [12]: 26.6% (active)
- outcome [13]: inactive
- outcome [14]: inactive
- outcome [15]: inactive
- outcome [16]: inactive

SMILES: CC1(C)CC(CCNCc2ccc3c(c2)OCO3)(Cc2ccccc2)CCO1 (centres undefined)
- activation [1]: 169% (active)
- outcome [2]: inactive
- outcome [3]: inactive
- outcome [4]: inactive
- outcome [5]: inactive
- outcome [6]: inactive
- outcome [8]: inactive
- outcome [17]: inactive
- outcome [9]: inactive
- activation [10]: 70% (active)
- outcome [11]: inactive
- activation [12]: 5.46% (active)
- outcome [13]: inactive
- outcome [14]: inactive
- outcome [15]: inactive
- outcome [16]: inactive

SMILES: Cc1ccc(NC(=S)NCCc2cnc[nH]2)cc1C
- activation [1]: 199% (active)
- activation [2]: 106% (active)
- outcome [3]: inactive
- outcome [4]: inactive
- outcome [5]: inactive
- outcome [6]: inactive
- outcome [8]: inactive
- outcome [17]: inactive
- outcome [9]: inactive
- outcome [10]: inactive
- outcome [11]: inactive
- activation [12]: 85% (active)
- outcome [13]: inactive
- outcome [14]: inactive
- outcome [15]: inactive
- outcome [16]: inactive

SMILES: O=[N+]([O-])c1ccc(N2CCCNCC2)c2ncccc12
- activation [1]: 133% (active)
- activation [2]: 139% (active)
- outcome [3]: inactive
- outcome [4]: inactive
- outcome [5]: inactive
- outcome [6]: inactive
- outcome [8]: inactive
- outcome [17]: inactive
- outcome [9]: inactive
- outcome [10]: inactive
- outcome [11]: inactive
- activation [12]: 55.8% (active)
- outcome [13]: inactive
- outcome [14]: inactive
- outcome [15]: inactive
- outcome [16]: inactive

SMILES: CC(N)Cc1c[nH]c2cc3c(cc12)OCCO3 (centres undefined)
- activation [1]: 195% (active)
- activation [2]: 60% (active)
- outcome [3]: inactive
- outcome [4]: inactive
- outcome [5]: inactive
- outcome [6]: inactive
- outcome [8]: inactive
- outcome [17]: inactive
- outcome [9]: inactive [setting not given]
- outcome [10]: inactive
- outcome [11]: inactive [setting not given]
- activation [12]: 107% (active)
- outcome [13]: inactive [setting not given]
- outcome [14]: inactive [setting not given]
- outcome [15]: inactive
- outcome [16]: inactive [setting not given]

SMILES: COc1ccc2c(c1O)C13CCN(C)C(C2)C1CCC(=O)C3 (centres undefined)
- activation [1]: 82% (active)
- activation [2]: 96% (active)
- outcome [3]: inactive
- outcome [4]: inactive
- outcome [5]: inactive
- outcome [6]: inactive
- outcome [8]: inactive
- outcome [17]: inactive
- outcome [9]: inactive [setting not given]
- activation [10]: 27.5% (active)
- outcome [11]: inactive [setting not given]
- outcome [12]: inactive
- outcome [13]: inactive [setting not given]
- outcome [14]: inactive [setting not given]
- outcome [15]: inactive
- outcome [16]: inactive [setting not given]

SMILES: Cn1cc[n+](C)c1P(=S)(c1ccccc1)c1ccccc1
- outcome [1]: inactive
- outcome [2]: inactive
- outcome [3]: inactive
- outcome [4]: inactive
- outcome [5]: inactive
- outcome [6]: inactive
- outcome [8]: inactive
- outcome [17]: inactive
- outcome [9]: inactive
- outcome [10]: inactive
- outcome [11]: inactive
- outcome [12]: inactive
- outcome [13]: inactive
- outcome [14]: inactive
- outcome [15]: inactive
- outcome [16]: inactive

SMILES: COC(=O)C1=CCCN(C)C1
- activation [1]: 96% (active)
- outcome [2]: inactive
- outcome [3]: inactive
- outcome [4]: inactive
- outcome [5]: inactive
- outcome [6]: inactive
- outcome [8]: inactive
- outcome [17]: inactive
- outcome [9]: inactive
- activation [10]: 70% (active)
- outcome [11]: inactive
- activation [12]: 43.8% (active)
- outcome [13]: inactive
- outcome [14]: inactive
- activation [15]: 19.7% (active)
- outcome [16]: inactive

SMILES: COc1ccc(C(CNC(=O)c2ccc3c(c2)CCC3)N(C)C)cc1 (centres undefined)
- activation [1]: 237% (active)
- activation [2]: 142% (active)
- outcome [3]: inactive
- outcome [4]: inactive
- outcome [5]: inactive
- outcome [6]: inactive
- outcome [8]: inactive
- outcome [17]: inactive
- outcome [9]: inactive
- activation [10]: 76.5% (active)
- outcome [11]: inactive
- outcome [12]: inactive
- outcome [13]: inactive
- outcome [14]: inactive
- activation [15]: 12.1% (active)
- outcome [16]: inactive

SMILES: Cc1ccccc1C(O)(Cc1ccccc1)C1CN2CCC1CC2 (centres undefined)
- activation [1]: 109% (active)
- outcome [2]: inactive
- outcome [3]: inactive
- outcome [4]: inactive
- outcome [5]: inactive
- outcome [6]: inactive
- outcome [8]: inactive
- outcome [17]: inactive
- outcome [9]: inactive
- activation [10]: 51% (active)
- outcome [11]: inactive
- outcome [12]: inactive
- outcome [13]: inactive
- outcome [14]: inactive
- outcome [15]: inactive
- outcome [16]: inactive

SMILES: Cc1ccc(Cl)cc1N1CCN(CCN)CC1
- activation [1]: 131% (active)
- activation [2]: 119% (active)
- outcome [3]: inactive
- outcome [4]: inactive
- outcome [5]: inactive
- outcome [6]: inactive
- outcome [8]: inactive
- outcome [17]: inactive
- outcome [9]: inactive
- outcome [10]: inactive
- outcome [11]: inactive
- activation [12]: 53.8% (active)
- outcome [13]: inactive
- outcome [14]: inactive
- outcome [15]: inactive
- outcome [16]: inactive
